# Results from PubChem BioAssay (Tox21).
# Where “and” joins values, the source holds several entries; their conditions need not be identical. Equal values may be shown once. Inconclusive results are not listed. Where a call stands in place of a potency, no number is given. The source holds several records for some structures; these can differ, active in one and inactive in another. Calls of active or inactive are those of the source. Unless noted, calls follow the shape of the full dose curve.
# Key:
# [1] = Nuclear factor erythroid 2-related factor 2/antioxidant responsive element (Nrf2/ARE) small molecule agonists: qHTS cell viability counter screen in human keratinocytes (AID 1919968; active = well fitted curve in the direction sought with a large enough effect in the repeat runs; an effect the other way counts as inactive or inconclusive; also: nearly all actives have a fitted effect of over 55% in size; also: potency is read from the fitted curve at half-maximal effect)
# Procedure, shortened: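 Cytotoxicity was multiplexed with the Nrf2/ARE luciferase assay in the same wells. Stably transfected HaCaT keratinocytes were treated with test compounds for 23 h at 37 C. Cell viability was then measured by CellTiter-Fluor fluorescence.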
# [2] = target: Gonadotropin-releasing hormone receptor (Homo sapiens) (UniProt P30968); assay: Human gonadotropin-releasing hormone receptor (GnRHR) small molecule agonists, calcium flux assay in GnRHR-HEK293 cells (AID 1920063); also: nearly all actives have a fitted effect of over 35% in size
# Chain of Gonadotropin-releasing hormone receptor (Homo sapiens) (P30968 whole entry, looked up): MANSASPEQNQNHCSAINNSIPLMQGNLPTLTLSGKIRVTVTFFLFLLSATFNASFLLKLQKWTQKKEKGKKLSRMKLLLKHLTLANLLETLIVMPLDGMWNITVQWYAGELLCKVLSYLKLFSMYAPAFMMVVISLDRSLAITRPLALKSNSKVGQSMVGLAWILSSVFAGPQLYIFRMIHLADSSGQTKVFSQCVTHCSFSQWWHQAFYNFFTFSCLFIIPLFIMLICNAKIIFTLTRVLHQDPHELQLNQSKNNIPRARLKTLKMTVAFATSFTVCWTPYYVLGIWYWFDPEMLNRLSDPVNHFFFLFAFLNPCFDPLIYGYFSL
# Procedure, shortened: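 Agonist activity was measured as intracellular calcium flux in HEK293 cells engineered to stably express human GnRHR. After dye loading for 1 hour at 37 C, compounds in DMSO were added and fluorescence was followed for 3 minutes.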
# [3] = target: KiSS-1 receptor (Homo sapiens) (UniProt Q969F8); assay: Human kisspeptin (KISS1R) small molecule agonists, calcium flux assay in KISS1R-HEK293 cells (AID 1920064; active = well fitted curve in the direction sought with a large enough effect in the repeat runs; an effect the other way counts as inactive or inconclusive)
# Chain of KiSS-1 receptor (Homo sapiens) (Q969F8 whole entry, looked up): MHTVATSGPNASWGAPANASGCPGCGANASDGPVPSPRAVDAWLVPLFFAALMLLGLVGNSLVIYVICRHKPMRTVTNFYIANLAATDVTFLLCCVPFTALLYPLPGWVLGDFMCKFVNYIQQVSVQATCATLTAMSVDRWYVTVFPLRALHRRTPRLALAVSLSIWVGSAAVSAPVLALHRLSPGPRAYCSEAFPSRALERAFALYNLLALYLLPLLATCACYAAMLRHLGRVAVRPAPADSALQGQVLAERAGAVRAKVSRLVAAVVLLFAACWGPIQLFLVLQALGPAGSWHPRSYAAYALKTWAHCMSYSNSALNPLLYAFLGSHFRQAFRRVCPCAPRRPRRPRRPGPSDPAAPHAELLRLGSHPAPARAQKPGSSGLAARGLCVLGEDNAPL
# Procedure, shortened: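 Agonist activity is monitored as intracellular calcium rise in engineered HEK293 cells carrying human KISS1R. Cells are dye-loaded for 1 h at 37 C before compound addition, and fluorescence is recorded for 3 min.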
# [4] = G protein-coupled receptor (GPCR) small molecule agonists, calcium flux assay: HEK293 wild type cell line counter screen (AID 1920065)
# Procedure, shortened: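 Seed cells, incubate 18 h (37 C, 5% CO2); add calcium dye, 1 h at 37 C; pin-transfer compounds, ATP control or DMSO; read fluorescence 480/540 nm each second for 3 min.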
# [5] = p53 small molecule agonists, cell-based qHTS assay with human liver microsomes (AID 1963577);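 also: p53 response element beta-lactamase reporter cells with liver microsomes plus NADPH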
# Procedure, shortened: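 HLM-supplemented p53RE-bla reporter assay: 16 h compound exposure at 37 C, microsomes and NADPH each 0.5 mg/mL final, read by fluorescence intensity.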
# [6] = p53 small molecule agonists, cell-based qHTS assay with rat liver microsomes (AID 1963578)
# Procedure, shortened: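 Quantitative HTS of the Tox21 10K library: p53RE-bla cells, rat liver microsomes plus NADPH at 0.5 mg/mL final each, 16 h at 37 C, beta-lactamase fluorescence detection.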
# [7] = p53 small molecule agonists, cell-based qHTS assay with human liver microsomes: qHTS cell viability counter screen (AID 1963579); also: nearly all actives have a fitted effect of over 45% in size
# Procedure, shortened: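 Viability of p53RE-bla cells is measured as CellTiter-Glo luminescence following a 16 h, 37 C incubation with compound, liver microsomes from human donors and NADPH.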
# [8] = p53 small molecule agonists, cell-based qHTS assay with rat liver microsomes: qHTS cell viability counter screen (AID 1963580); also: nearly all actives have a fitted effect of over 45% in size; also: potency is read from the fitted curve at half-maximal effect
# Procedure, shortened: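 Cytotoxicity counter screen: intracellular ATP read by CellTiter-Glo luminescence in the p53 reporter wells. HCT-116 p53RE-bla cells were treated for 16 h at 37 C alongside rat liver microsomes and NADPH, each 0.5 mg/mL final.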
# [9] = p53 small molecule agonists, cell-based qHTS assay: qHTS cell viability counter screen (AID 1963581); also: nearly all actives have a fitted effect of over 45% in size; also: potency is read from the fitted curve at half-maximal effect
# Procedure, shortened: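 Viability was counter-screened in parallel with the p53 agonist reporter by measuring intracellular ATP luminescence in the same HCT-116 p53RE-bla wells after 16 h compound treatment at 37 C.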
# [10] = p53 small molecule agonists, cell-based qHTS assay (AID 1963582; active = well fitted activation curve with a large enough effect in the signal ratio in the repeat runs, not every such curve was filed as active; the % refers to the signal ratio)
# Procedure, shortened: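 Cells carrying a p53-responsive bla reporter are treated with test compounds for 16 h at 37 C; beta-lactamase activity is then detected with LiveBLAzer B/G FRET substrate after 2 h at room temperature.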
# [11] = target: 5-hydroxytryptamine receptor 2A (Homo sapiens) (UniProt P28223); assay: 5-hydroxytryptamine receptor 2A (HTR2A) small molecule antagonists, cell-based qHTS assay (AID 1963586); also: nearly all actives have a fitted effect of over 45% in size; also: potency is read from the fitted curve at half-maximal effect
# Chain of 5-hydroxytryptamine receptor 2A (Homo sapiens) (P28223 whole entry, looked up): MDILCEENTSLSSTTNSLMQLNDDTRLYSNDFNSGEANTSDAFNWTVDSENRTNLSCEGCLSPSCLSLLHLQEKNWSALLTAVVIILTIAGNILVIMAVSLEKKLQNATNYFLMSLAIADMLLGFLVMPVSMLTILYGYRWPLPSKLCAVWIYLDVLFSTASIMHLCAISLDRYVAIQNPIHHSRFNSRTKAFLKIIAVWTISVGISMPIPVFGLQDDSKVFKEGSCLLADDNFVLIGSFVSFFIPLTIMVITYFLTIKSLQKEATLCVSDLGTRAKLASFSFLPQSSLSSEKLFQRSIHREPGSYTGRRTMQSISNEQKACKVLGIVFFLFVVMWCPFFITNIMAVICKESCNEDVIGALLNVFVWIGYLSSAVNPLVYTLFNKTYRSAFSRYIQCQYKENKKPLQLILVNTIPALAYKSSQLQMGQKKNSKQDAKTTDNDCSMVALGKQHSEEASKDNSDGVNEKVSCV
# Procedure, shortened: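 CHO cells stably expressing human HTR2A were plated for 18 h at 37 C, then loaded with calcium dye for 1 h. Compounds were preincubated 5 min at room temperature before DOI (4 nM solution) was added. Kinetic fluorescence was read for 3 min.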
# [12] = target: 5-hydroxytryptamine receptor 2A (Homo sapiens) (UniProt P28223); assay: 5-hydroxytryptamine receptor 2A (HTR2A) small molecule agonists, cell-based qHTS assay (AID 1963587); also: nearly all actives have a fitted effect of over 30% in size
# Procedure, shortened: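 Kinetic calcium-flux fluorescence (2 min, 1 sec intervals) after compound addition in agonist mode. HTR2A-CHO cells were cultured 18 h, then dye-loaded 1 h at 37 C.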
# [13] = target: Muscarinic acetylcholine receptor M1 (Homo sapiens) (UniProt P11229); assay: Cholinergic receptor muscarinic 1 (CHRM1) small molecule antagonists, cell-based qHTS assay (AID 1963588); also: nearly all actives have a fitted effect of over 40% in size; also: potency is read from the fitted curve at half-maximal effect
# Chain of Muscarinic acetylcholine receptor M1 (Homo sapiens) (P11229 whole entry, looked up): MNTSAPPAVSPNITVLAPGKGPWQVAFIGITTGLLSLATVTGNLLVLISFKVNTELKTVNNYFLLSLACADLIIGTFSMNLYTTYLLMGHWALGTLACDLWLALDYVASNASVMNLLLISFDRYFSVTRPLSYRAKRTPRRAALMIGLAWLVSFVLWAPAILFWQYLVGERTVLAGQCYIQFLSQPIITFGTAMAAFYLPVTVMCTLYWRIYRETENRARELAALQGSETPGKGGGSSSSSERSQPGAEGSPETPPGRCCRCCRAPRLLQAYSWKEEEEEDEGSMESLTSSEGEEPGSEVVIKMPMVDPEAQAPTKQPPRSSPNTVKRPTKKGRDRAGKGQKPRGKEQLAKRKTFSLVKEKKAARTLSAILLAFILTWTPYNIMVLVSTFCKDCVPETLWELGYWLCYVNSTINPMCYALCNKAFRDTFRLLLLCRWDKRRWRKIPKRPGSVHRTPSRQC
# Procedure, shortened: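 Compounds were tested at 15 concentrations in three independent runs. Dye-loaded CHRM1-CHO cells were exposed 5 min at room temperature before stimulation by acetylcholine added at 50nM. Intracellular calcium was read kinetically on FDSS for 3 min.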
# [14] = target: Muscarinic acetylcholine receptor M1 (Homo sapiens) (UniProt P11229); assay: Cholinergic receptor muscarinic 1 (CHRM1) small molecule agonists, cell-based qHTS assay (AID 1963589); also: nearly all actives have a fitted effect of over 35% in size
# Procedure, shortened: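 Cells were plated and incubated 18 h at 37 C/5% CO2, loaded with calcium dye for 1 h at 37 C, then treated with compounds in DMSO. Fluorescence was recorded kinetically at 1 sec intervals.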
# [15] = cAMP Responsive Elements (CRE) small molecule agonists, cell-based qHTS assay (AID 1963590)
# Procedure, shortened: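 Cells carrying a CRE-driven beta-lactamase reporter (HEK 293T) are seeded, incubated overnight (18 h), and treated with test compounds for 3 h at 37 C; reporter activity is then detected with a FRET substrate after 2 h at room temperature.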
# [16] = cAMP Responsive Elements (CRE) small molecule antagonists, cell-based qHTS assay (AID 1963591; active = well fitted inhibition curve with a large enough effect in the signal ratio in the repeat runs, not every such curve was filed as active; the % refers to the signal ratio)
# Procedure, shortened: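 Cells (CRE-bla HEK 293T, DMEM with 10% dialyzed FBS and 25 mM HEPES) are seeded and incubated 18 h. Compounds are added with NKH477 agonist at 0.25 uM final for 3 h, then FRET substrate for 2 h.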
# [17] = target: Beta-2 adrenergic receptor (Homo sapiens) (UniProt P07550); assay: Adrenergic beta2 receptor (ADRB2) small molecule antagonists, cell-based qHTS assay (AID 1963592); also: nearly all actives have a fitted effect of over 50% in size; also: potency is read from the fitted curve at half-maximal effect
# Chain of Beta-2 adrenergic receptor (Homo sapiens) (P07550 whole entry, looked up): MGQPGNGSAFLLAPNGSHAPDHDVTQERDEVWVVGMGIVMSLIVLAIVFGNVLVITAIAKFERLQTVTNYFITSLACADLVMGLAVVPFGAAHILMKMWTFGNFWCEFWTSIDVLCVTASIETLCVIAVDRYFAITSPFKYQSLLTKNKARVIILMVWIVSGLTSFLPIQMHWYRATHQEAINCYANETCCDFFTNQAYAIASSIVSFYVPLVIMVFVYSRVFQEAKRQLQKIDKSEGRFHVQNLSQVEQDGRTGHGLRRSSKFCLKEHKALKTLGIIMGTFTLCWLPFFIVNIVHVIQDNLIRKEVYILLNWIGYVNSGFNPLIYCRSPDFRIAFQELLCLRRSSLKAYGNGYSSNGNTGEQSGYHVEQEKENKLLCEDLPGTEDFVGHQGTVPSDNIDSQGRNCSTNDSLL
# Procedure, shortened: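 Assay format: CHO-ADRB2 cells, 18-20hr seeding at 37C/5% CO2, then compound plus 1nM isoproterenol agonist mix for 0.5hr RT. Homogeneous time-resolved fluorescence cAMP detection after 1hr, expressed as 665/615 nm ratio.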
# [18] = target: Beta-2 adrenergic receptor (Homo sapiens) (UniProt P07550); assay: Adrenergic beta2 receptor (ADRB2) small molecule agonists, cell-based qHTS assay (AID 1963593);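 also: CHO cells stably overexpressing human ADRB2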
# Procedure, shortened: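 CHO cells stably over-expressing ADRB2 were plated overnight at 37C, then dosed with compounds plus a stimulation mix containing 100uM IBMX and 25uM Ro-20-1724 for 0.5hr at room temperature. cAMP was measured by HTRF competition, 1hr.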
# [19] = target: D(2) dopamine receptor (Homo sapiens) (UniProt P14416); assay: Dopamine D2 receptor (DRD2) small molecule agonists, cell-based qHTS assay (AID 1963594); also: nearly all actives have a fitted effect of over 35% in size
# Chain of D(2) dopamine receptor (Homo sapiens) (P14416 whole entry, looked up): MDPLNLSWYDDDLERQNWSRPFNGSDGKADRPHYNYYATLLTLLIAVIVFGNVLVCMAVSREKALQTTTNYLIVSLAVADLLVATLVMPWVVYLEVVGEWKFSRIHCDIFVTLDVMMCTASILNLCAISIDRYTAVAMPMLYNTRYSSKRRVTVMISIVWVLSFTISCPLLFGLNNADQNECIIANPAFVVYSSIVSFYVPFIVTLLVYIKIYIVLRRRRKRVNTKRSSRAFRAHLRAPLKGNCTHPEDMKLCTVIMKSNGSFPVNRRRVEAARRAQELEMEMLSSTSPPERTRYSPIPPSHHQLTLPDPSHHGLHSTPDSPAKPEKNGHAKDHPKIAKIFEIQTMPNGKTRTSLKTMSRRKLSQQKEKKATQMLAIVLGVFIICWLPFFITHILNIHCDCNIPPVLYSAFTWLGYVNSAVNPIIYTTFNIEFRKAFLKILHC
# Procedure, shortened: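 cAMP accumulation in DRD2-HEK293 cells measured by HTRF after 1 h detection; compounds added 10 min before NKH477 (200nM […]) forskolin-analogue stimulation, 30 min at room temperature, with Ro20-1724 present at 0.1 mM final.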
# [20] = target: D(2) dopamine receptor (Homo sapiens) (UniProt P14416); assay: Dopamine D2 receptor (DRD2) small molecule antagonists, cell-based qHTS assay (AID 1963595; active = well fitted inhibition curve with a large enough effect in the signal ratio in the repeat runs, with a control signal flat; the % refers to the signal ratio)
# Procedure, shortened: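 Stable D2 receptor HEK293 line, 24 h after seeding. Compound preincubated 10 min, then quinpirole (12 nM) with forskolin analogue NKH477 (200 nM), 30 min, room temperature. Detection by time-resolved FRET of cAMP.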
SMILES,Potency [1],Potency [2],Potency [3],Potency [4],Potency [5],Potency [6],Potency [7],Potency [8],Potency [9],Potency [10],Potency [11],Potency [12],Potency [13],Potency [14],Potency [15],Potency [16],Potency [17],Potency [18],Potency [19],Potency [20]
Fc1ccc(Br)cc1,inactive,inactive,inactive,inactive,inactive,inactive,inactive,inactive,inactive,inactive,inactive,inactive,inactive,inactive,inactive,inactive,inactive,inactive,inactive,
NC(=O)N1c2ccccc2C=Cc2ccccc21,inactive,,inactive,,,,inactive,inactive,,,,,,,inactive,,inactive,,inactive,inactive
COC(=O)CCCC(=O)OC,inactive,inactive,inactive,inactive,inactive,inactive,inactive,inactive,inactive,inactive,inactive,inactive,inactive,inactive,inactive,inactive,,,inactive,inactive
CN1CCC[C@H]1c1cccnc1,inactive,,inactive,,,,inactive,,inactive,,,,,,inactive,inactive,inactive,inactive,inactive,inactive
CCOCC(=O)O,inactive,inactive,inactive,inactive,inactive,inactive,inactive,inactive,inactive,inactive,inactive,inactive,inactive,inactive,inactive,inactive,inactive,inactive,inactive,inactive
CC(C)(Oc1ccc(C2CC2(Cl)Cl)cc1)C(=O)O (configuration not stated),inactive,,inactive,inactive,inactive,inactive,,inactive,inactive,inactive,,,,,inactive,inactive,inactive,inactive,inactive,inactive
OCCOCCN1CCN(C(c2ccccc2)c2ccc(Cl)cc2)CC1 (configuration not stated),inactive,,inactive,,inactive,inactive,inactive,inactive,inactive,inactive,1.47 µM (active) and 1.63 µM (active),inactive,7.38 µM (active),inactive,inactive,inactive,inactive and 26.6 µM (active),,inactive,inactive
C=CCOC(=O)CC(C)C,inactive,inactive,inactive,inactive,inactive,inactive,inactive,inactive,inactive,inactive,inactive,,inactive,inactive,inactive,,inactive,inactive,inactive,inactive
Oc1c(Cl)cc(Cl)cc1Sc1cc(Cl)cc(Cl)c1O,13.7 µM (active) and 31.1 µM (active) and 27.3 µM (active),,inactive,inactive,inactive,inactive,,20.5 µM (active) and 46.5 µM (active) and inactive,36.4 µM (active) and inactive,inactive,,,,,,inactive,55.4 µM (active) and inactive,inactive,inactive,inactive
